# FMDV antiviral: High Throughput Screening for Foot and Mouth Disease Virus Antivirals | FMDV antiviral cell-based qHTS | Potency, µM (top dose mostly 57.9 µM), without a hit: top-dose activity change, negative = inhibition, actives largely listed as inhibitors | 410,000 compounds, 1.2% hits | AID 1159524, 2015; calls by dose curve; tested in HEK293T cells; further: read-out not given here; potency means the concentration at half of the fitted maximal effect; nearly all actives have a fitted effect of over 45% in size
# HCMV antiviral: qHTS Assay for inhibitors of the human cytomegalovirus (HCMV); activity change, negative = inhibition, % at 57.5 µM; HFF cells, HCMV-luciferase reporter, 72 h; stronger effect = lower value; AID 1259415, 2018; 410,000 compounds, 4.5% hits; in the data active means activity change below about -60%; inconclusive means no clear call, values can overlap the other calls; inactive means above about -39%
#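 Human foreskin fibroblasts infected with luciferase-reporter HCMV at MOI 1 PFU/cell, compounds at two doses. Luciferase measured 72 h post infection; normalized to buffer-only basal and Salinomycin (10uM) controls.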
# Lassa entry inh: qHTS for Inhibitors of binding or entry into cells for Lassa Virus | Lassa virus pseudotype entry inhibition, cell reporter | Potency, µM (top dose mostly 37.9 µM), for the others: at the top dose activity change, negative = inhibition, hits mostly inhibitors | 300,000 compounds, 1.2% hits | AID 540256, 2011; calls by dose curve; tested in HEK293 cells; further: potency means the concentration at half of the fitted maximal effect; nearly all actives have a fitted effect of over 50% in size
# Marburg entry inh: qHTS for inhibitors of binding or entry into cells for Marburg Virus | Marburg virus pseudotyped entry inhibition, cell reporter | Potency, µM (series often up to 37.8 µM), inactives show at the top dose activity change, negative = inhibition, most hits filed as inhibitors | 300,000 compounds, 1.8% hits; calls by dose curve; tested in HEK293 cells; further: potency means the concentration at half of the fitted maximal effect
# Numbers without * were called inactive; ? = inconclusive; . = no result given; + = active, no number; ! = not active in a repeat; [ ] = another dose, or the depositor's remark. Sampled rows, rich in hits. Any-hit rate of the full collection: about 6.2%. On the % scale 0 is the no-effect control and ±100 the full control effect.
SMILES,FMDV antiviral,HCMV antiviral,Lassa entry inh,Marburg entry inh
COc1cccc(/C=N/Nc2nn3cnnc3c3ccccc23)c1O,2%,-29,-11%,?
O[C@H]1CN(CC2CCCCC2)[C@@H](c2ccc(Cl)cc2)C[C@H]1n1cc(C2CC2)nn1,.,.,10µM*,.
CC(C)C[C@H]1CNC(=S)N1C[C@H]1CCCN1C[C@H](Cc1ccccc1)N1C[C@H](Cc2ccc(O)cc2)N(CC2CCCCCC2)C1=S,-22%,-84*,.,.
CCOC(=O)C1=CC[C@@H](c2ccccc2)C(C#N)(C#N)[C@H]1/C=C/c1ccccc1,.,48,.,.
COc1cc(NC(=O)C2=C(N3CCOCC3)/C(=C\c3ccc(N(C)C)cc3)CCC2)cc(OC)c1OC,?,-91*,?,?
Cn1cnnc1SCC(=O)c1c(N)n(Cc2ccccc2)c(=O)n(C)c1=O,4%,-64*,0%,-10%[46.1 µM]
CC(C)C1N=C2c3ccccc3N=C(SCC(=O)NCc3ccccc3Cl)N2C1=O (stereo unspecified),35%,-15,-15%[46.1 µM],.
CN(C)C(=O)Oc1ccc(OCc2nc3ccccc3[nH]2)cc1,-46%,32,9.2µM*,?
COC(=O)C1=C(C)N(Cc2cccc(C(F)(F)F)c2)C(=NCc2ccc(C(F)(F)F)cc2)NC1c1ccc(F)cc1 (stereo unspecified),.,-101*,.,.
CC(=O)c1cccc(NC(=O)C(=O)Nc2cccc3ccccc23)c1,79%,-60*,-28%,?
CCOC(=O)c1c(C)n(S(=O)(=O)c2ccc(C)cc2)c2ccc(NS(=O)(=O)c3ccc(C)cc3)cc12,-6%,23,6.3µM*,-30%[46.1 µM]
Cc1cc(NC(=O)c2ccccc2Cl)ccc1NC(=O)c1ccccc1Cl,34%,93,.,.
O=C(Nc1ccccc1)C1=C[C@H](c2csc3ccccc23)C[C@H](OCCCCO)O1,12%,15,.,.
OCC[C@@H]1C[C@H](O)[C@@H](O)[C@@]2(OCCc3cc(C(F)(F)F)ccc32)O1,.,-2,.,.
Cc1ccccc1-c1ncnn1-c1sc2c(c1C#N)CCCCC2,-5%,1,21%[46.1 µM],.
CCOC(=O)C1CCCN(S(=O)(=O)c2ccc3c(c2)oc(=O)n3C)C1 (stereo unspecified),-13%,7,4%[46.1 µM],-18%[46.1 µM]
C#CCN(C[C@@H]1[C@@H](OC(=O)NC2CC2)[C@@H](OC(=O)NC2CC2)Cn2c(=O)n(CCCCCC)c(=O)n21)S(=O)(=O)c1ccc(C)cc1,?,-8,.,.
NC(=NCc1ccccc1)NC(=O)c1nc(Cl)c(N)nc1N,0%,14,14%,10µM*!
COc1ccc(S(=O)(=O)N2CCOCC2)cc1NC(=O)CN1CCC(Cc2ccccc2)CC1,-16%,-66*,10µM*,?
O=C(COC(=O)C1=Cc2ccccc2OC1)NCc1ccccc1,-8%,-12,-19%,26%
O=C(Nc1ccc(-c2nc3ccccc3o2)cc1)c1ccc(N2C(=O)C3C4C=CC(C4)C3C2=O)cc1 (stereo unspecified),.,-18,15µM*,-38%
CCc1ccc(CN(C(=O)c2nc(SC)ncc2Cl)C2CCS(=O)(=O)C2)cc1 (stereo unspecified),-1%,5,-2%[46.1 µM],0%[46.1 µM]
CC1(C(=O)NCc2ccccc2)CSCC(=O)N1C1CCN(Cc2ccccc2)CC1 (stereo unspecified),-3%,-27,.,.
COc1ccc(Br)cc1/C=N/NC(=O)c1ccc(COc2ccc3c(c2)CCC3)o1,24%,73,23%,?
COCCn1c(C)cc(C(=O)COc2ccc(C)nc2[N+](=O)[O-])c1C,3.5µM*,-94*,.,.
SMILES,FMDV antiviral,HCMV antiviral,Lassa entry inh,Marburg entry inh
CC1(Cc2ccc3c(c2)OCO3)C(=O)Nc2c(Cl)ccc(Cl)c21 (stereo unspecified),0%,-68*,.,.
Cc1cc(C)n(-c2ccc(C(=O)OC(C)C(=O)Nc3ccc(C(N)=O)cc3)cc2)n1 (stereo unspecified),35µM*,-30,6%,12%[46.1 µM]
CCCc1nc2ccccc2c(C(=O)OCC(=O)Nc2cccc(S(=O)(=O)N3CCOCC3)c2)c1CC,-1%,0,18µM*,?
CCc1ccc(NC(=O)C2CCCN(S(=O)(=O)c3cnc[nH]3)C2)cc1 (stereo unspecified),9%,.,.,.
N#CSCC(=O)N1c2ccccc2CCc2ccccc21,?,-102*,?,?
O=C1C(=O)N(c2ccccc2)C(c2ccccc2[N+](=O)[O-])/C1=C(\O)c1ccccc1 (stereo unspecified),19%,101,8%,-8%[46.1 µM]
COCCNc1nc2c(c(=O)n(C)c(=O)n2C)n1Cc1cccc(C)c1,0%,-18,-29%,?
COc1ccc(/C=N/NC(=O)c2ccc(NC(=O)c3ccccc3Br)cc2)cc1,-9%,-91*,18µM*,-26%
Cc1ccc(CNC(=O)C(=O)NCC(c2cccnc2)N2CCN(c3ccccc3F)CC2)cc1 (stereo unspecified),-20%,-72*,?,.
C=CCn1c(SCC(=O)O)nc2sc(CC)cc2c1=O,-8%,-10,-1%,21%[46.1 µM]
CC(C)c1nnc(NC(=O)c2nc(SCc3ccc(F)cc3)ncc2Cl)s1,35%,4,9%[46.1 µM],29%[46.1 µM]
CCc1nn(CC(=O)NCCCN2CCOCC2)c(=O)c2cc3cc(F)ccc3n12,4%,+,16%[46.1 µM],7%[46.1 µM]
COc1ccc(CCn2nnnc2C2(c3ccc(C)cc3)CC2)cc1,.,.,-21%,-5%
O=C(CN1C(=O)S/C(=C\c2ccc(F)cc2)C1=O)NC1C=CS(=O)(=O)C1 (stereo unspecified),-6%,?,.,.
FC(F)(F)c1ccccc1-n1c(-c2ccco2)n[nH]c1=S,14µM*,?,-4%[46.1 µM],-8%[46.1 µM]
O=C(Cc1ccc([N+](=O)[O-])cc1)NCCc1c[nH]c2ccccc12,.,5,.,.
Cc1ccc(S(=O)(=O)CC(=O)N2CCN(c3nc4c(F)cccc4s3)CC2)cc1,0%,28,0%[46.1 µM],.
O=C(NCc1cccc(Cl)c1)c1ccc2nc(N3CCOCC3)sc2c1,-6%,-80*,.,.
Cc1sc2nc(SCC(=O)C(C)(C)C)n(Cc3ccco3)c(=O)c2c1C,-20%,-98*,8.2µM*,?
CC(C)C(NS(C)(=O)=O)c1nnc2n1CCN(Cc1ccc3cccnc3c1)CC2 (stereo unspecified),9%,.,.,.
Cc1ccccc1-n1c(SCc2cc(=O)n3ccccc3n2)nc2[nH]ncc2c1=O,-19%,12,17%,-22%
CCSc1nnc(-c2ccc(C)cc2)c2ccccc12,0%,-62*,?,?
CNC(=O)c1cnc2sc(N3CCCCCC3)nn2c1=O,35%,47,?,.
COc1ccc(OC)c2sc(N(Cc3cccnc3)C(=O)c3ccco3)nc12,-22%,+,13%[46.1 µM],.
CCCSc1nnc(NC(=O)CCc2ccccc2)s1,-3%,-31,.,.
Cc1ccc2c(c1)c(C1=c3ccccc3=NC1=O)c(O)n2C,?,111,.,.
CC1CCN(Cc2c(C(=O)N/N=C/c3ccccc3O)nnn2-c2nonc2N)CC1,10%,-95*,?,3.2µM*

# Bioassay records deposited in PubChem BioAssay by National Center for Advancing Translational Sciences (NCATS).
